Test results from PubChem BioAssay.
Active and inactive are the calls of the source.

Columns and labels:
[1] = E. coli DRC41 culture turbidity changes, primary screen, E. coli filamentation inducer project, strain DRC41, OD650, 48 h (AID 1152);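 note: E. coli MC1000 strain DRC41 lacking acrAB efflux pump and sulA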; details: E. coli DRC41 (acrAB sulA), higher = more signal, called active from +8 up or from −8 down
[2] = small-molecule binders of probe aLefty1, primary screen, biochemical, small-molecule microarray, 635/667 nm fluorescence (AID 1153); details: higher = more signal;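 note: score merges spot fluorescence with signal-to-noise ratio from the scanned slide images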
[3] = PSAC antagonists in infected red cells, primary screen, cell-based, P. falciparum Indochina, OD700, 1 h (AID 1154); details: P. falciparum Indochina infected RBC osmotic lysis, higher = more signal, called active from +8 up or from −8 down
[4] = PSAC antagonists in infected red cells, primary screen, cell-based, P. falciparum Indochina, OD700, 2 h (AID 1155);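 note: lysis reports solute entry through the parasite surface anion channel PSAC; channel blockers reduce lysis of infected cells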; details: P. falciparum Indochina infected erythrocytes, osmotic lysis OD700; higher = more signal, called active from +8 up or from −8 down
[5] = osmotic lysis modulators in infected erythrocytes, primary screen, PSAC antagonist project, cell-based, P. falciparum Indochina, OD700, 3 h (AID 1156); details: higher = more signal, called active from +8 up or from −8 down
[6] = PSAC antagonists in infected red cells, primary screen, cell-based, P. falciparum Indochina, OD700, 18 h (AID 1157); details: P. falciparum Indochina infected erythrocytes, osmotic lysis OD700, 18 h; higher = more signal, called active from +8 up or from −8 down
[7] = modulators of S6 phosphorylation in cells, primary screen, cell-based, A549, cytoblot, luminescence, serum-stimulated (AID 1158); details: A549 phospho-S6 cytoblot, 5 h, higher = more signal;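 note: serum-stimulated A549 lung adenocarcinoma cells; signal is phosphorylated S6 detected by cytoblot immunostaining with HRP secondary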
[8] = molecular target: NADPH oxidase 2 (Homo sapiens) (UniProt P04839); experiment: NOX2-dependent H2O2 signal modulators, primary screen, NOX inhibitor project, cell-based, HEK293-NOX2, PMA-stimulated, Amplex Red fluorescence (AID 1159); details: 45 min, higher = more signal, called active from +8 up or from −8 down; note: test concentration not given here
NADPH oxidase 2 (Homo sapiens), sequence (P04839 whole entry, looked up): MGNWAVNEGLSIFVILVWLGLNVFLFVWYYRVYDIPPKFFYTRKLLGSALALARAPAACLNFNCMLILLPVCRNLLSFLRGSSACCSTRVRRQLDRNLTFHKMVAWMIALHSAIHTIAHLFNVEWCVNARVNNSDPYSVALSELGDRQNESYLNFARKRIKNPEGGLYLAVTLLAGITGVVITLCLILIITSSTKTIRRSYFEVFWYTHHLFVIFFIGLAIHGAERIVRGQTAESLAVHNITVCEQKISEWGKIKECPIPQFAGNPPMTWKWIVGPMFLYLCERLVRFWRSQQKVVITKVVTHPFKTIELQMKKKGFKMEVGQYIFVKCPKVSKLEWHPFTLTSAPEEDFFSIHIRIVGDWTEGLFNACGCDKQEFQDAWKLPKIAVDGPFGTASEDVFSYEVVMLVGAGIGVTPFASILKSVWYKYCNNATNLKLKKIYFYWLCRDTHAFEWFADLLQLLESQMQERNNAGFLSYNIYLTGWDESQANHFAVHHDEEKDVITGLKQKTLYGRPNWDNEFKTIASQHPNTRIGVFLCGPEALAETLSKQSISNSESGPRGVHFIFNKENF

[9] = molecular target: NADPH oxidase 4 (Homo sapiens) (UniProt Q9NPH5); experiment: NOX4-dependent H2O2 signal modulators, primary screen, NOX inhibitor project, cell-based, HEK293-NOX4, tetracycline-induced, Amplex Red fluorescence (AID 1160); details: 45 min, higher = more signal, called active from +8 up or from −8 down
NADPH oxidase 4 (Homo sapiens), sequence (Q9NPH5 whole entry, looked up): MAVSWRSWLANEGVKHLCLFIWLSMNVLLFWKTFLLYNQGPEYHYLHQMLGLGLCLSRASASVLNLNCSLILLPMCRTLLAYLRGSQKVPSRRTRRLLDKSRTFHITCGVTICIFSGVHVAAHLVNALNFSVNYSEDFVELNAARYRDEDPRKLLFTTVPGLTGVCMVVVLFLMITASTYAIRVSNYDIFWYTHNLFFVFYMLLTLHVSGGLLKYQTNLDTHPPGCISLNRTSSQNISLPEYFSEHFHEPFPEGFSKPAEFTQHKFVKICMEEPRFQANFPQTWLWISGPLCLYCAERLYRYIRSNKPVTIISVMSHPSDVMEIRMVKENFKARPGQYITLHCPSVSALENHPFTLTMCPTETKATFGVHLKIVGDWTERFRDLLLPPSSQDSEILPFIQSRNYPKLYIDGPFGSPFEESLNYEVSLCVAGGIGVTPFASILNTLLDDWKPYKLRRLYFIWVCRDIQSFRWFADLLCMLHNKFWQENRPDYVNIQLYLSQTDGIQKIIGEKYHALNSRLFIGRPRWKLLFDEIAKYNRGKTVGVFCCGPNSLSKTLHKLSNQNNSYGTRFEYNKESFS

[10] = molecular target: NADPH oxidase 5 (Homo sapiens) (UniProt Q96PH1); experiment: NOX5-dependent H2O2 signal modulators, primary screen, NOX inhibitor project, cell-based, HEK293-NOX5, Amplex Red fluorescence (AID 1161); details: HEK293-NOX5, ionomycin, 45 min, higher = more signal
NADPH oxidase 5 (Homo sapiens), sequence (Q96PH1 whole entry, looked up): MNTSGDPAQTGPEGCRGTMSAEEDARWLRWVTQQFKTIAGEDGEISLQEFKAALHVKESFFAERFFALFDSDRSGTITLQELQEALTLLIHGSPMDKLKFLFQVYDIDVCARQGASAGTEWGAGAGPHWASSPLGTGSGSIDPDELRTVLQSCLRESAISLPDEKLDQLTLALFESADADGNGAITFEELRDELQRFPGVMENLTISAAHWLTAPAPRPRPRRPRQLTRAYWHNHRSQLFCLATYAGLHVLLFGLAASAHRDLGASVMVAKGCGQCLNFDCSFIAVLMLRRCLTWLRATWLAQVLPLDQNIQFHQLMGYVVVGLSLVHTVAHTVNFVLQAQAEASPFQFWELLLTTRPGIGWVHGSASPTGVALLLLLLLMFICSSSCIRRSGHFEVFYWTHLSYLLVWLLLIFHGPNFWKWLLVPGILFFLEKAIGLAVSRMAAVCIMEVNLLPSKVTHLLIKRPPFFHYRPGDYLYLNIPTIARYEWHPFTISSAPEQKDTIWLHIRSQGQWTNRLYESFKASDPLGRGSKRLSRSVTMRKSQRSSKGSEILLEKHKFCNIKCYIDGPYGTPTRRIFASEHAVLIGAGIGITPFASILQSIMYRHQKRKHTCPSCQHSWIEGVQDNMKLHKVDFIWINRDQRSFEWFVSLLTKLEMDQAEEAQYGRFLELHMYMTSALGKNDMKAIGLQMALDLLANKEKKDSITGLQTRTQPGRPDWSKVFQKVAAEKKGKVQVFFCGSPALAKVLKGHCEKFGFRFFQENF

[11] = A549 cell viability effects, profiling panel, calcein-AM fluorescence, 48 h, basal (AID 1162); details: higher = more signal; note: test concentration not given here
[12] = adipocyte viability effects, profiling panel, cell-based, 3T3-L1 adipocytes, calcein-AM fluorescence, 48 h, basal (AID 1163); details: 3T3-L1 adipocytes viability, higher = more signal; note: test concentration not given here
[13] = HepG2 cell viability effects, profiling panel, calcein-AM fluorescence, 48 h, basal (AID 1164); details: higher = more signal; note: test concentration not given here
[14] = MM1S cell viability effects, profiling panel, calcein-AM fluorescence, 48 h, basal (AID 1165); details: higher = more signal;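 note: viability of MM1S multiple myeloma cells under basal unstimulated conditions; test concentration not given here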
[15] = basal RPMI8226 viability, no added stimulus, profiling panel, cell-based, calcein-AM fluorescence, 48 h, PK04 Diversity Set (AID 1166); details: RPMI8226 myeloma viability, higher = more signal;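 note: cells grown under basal conditions without added stimulus; test concentration not given here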
[16] = basal HepG2 mitochondrial membrane potential changes, profiling panel, cell-based, JC-1 fluorescence, 24 h, 100 nL compound (AID 1167); details: higher = more signal; note: test concentration not given here
[17] = basal 3T3-L1 adipocyte mitochondrial potential changes, profiling panel, cell-based, JC-1 fluorescence, 3T3-L1 adipocytes, 24 h, 100 nL compound (AID 1168); details: JC-1 mitochondrial fluorescence, higher = more signal, called active from +8 up or from −8 down; note: test concentration not given here
[18] = basal RPMI8226 mitochondrial membrane potential changes, profiling panel, cell-based, JC-1 fluorescence, 24 h, 100 nL compound (AID 1169); details: RPMI8226 myeloma, JC-1 mitochondrial potential fluorescence, higher = more signal; note: test concentration not given here
[19] = basal MM1S mitochondrial membrane potential changes, profiling panel, cell-based, JC-1 fluorescence, 24 h, 100 nL compound (AID 1170); details: higher = more signal; note: test concentration not given here
[20] = A549 lung cancer cell viability effects, profiling panel, resazurin fluorescence, 24 h, PK04 Diversity Set (AID 1171); details: higher = more signal, called active from +8 up or from −8 down; note: test concentration not given here

Structure (SMILES) | z-score [1] | composite z-score [2] | z-score [3] | z-score [4] | z-score [5] | z-score [6] | z-score [7] | z-score [8] | z-score [9] | z-score [10] | z-score [11] | z-score [12] | z-score [13] | z-score [14] | z-score [15] | z-score [16] | z-score [17] | z-score [18] | z-score [19] | z-score [20]
CCCCNC(=O)c1ccc(C#C[Si](C)(C)C)c(OC(C)=O)c1 | 0.151 (inactive) | -0.0032 | 12.3 (active) | 1.64 (inactive) | 1.67 (inactive) | 0.672 (inactive) | 0.726 | 1.8 (inactive) | 0.194 (inactive) | 0.0648 | -0.507 | 0.477 | -0.484 | 0.131 | -1.13 | -1.12 | -0.538 (inactive) | -0.215 | -0.601 | -0.389 (inactive)
COCCOC(=O)N1C(=O)[C@@]2(c3cc(C#CCCO)ccc31)[C@H](C(=O)N1CCc3cc(OC)c(OC)cc3C1)[C@H]1C(=O)O[C@H](c3ccccc3)[C@H](c3ccccc3)N1[C@@H]2c1ccccc1OCCO | 0.718 (inactive) | 1.33 | 3.62 (inactive) | 0.928 (inactive) | 1.6 (inactive) | 1.05 (inactive) | 0.0854 | 1.72 (inactive) | 1.7 (inactive) | -0.204 | 0.373 | 0.514 | 1.61 | 1.1 | 0.458 | 0.228 | 1.58 (inactive) | -0.647 | -1.23 | 0.456 (inactive)
[N-]=[N+]=NCc1ccccc1C[C@]1(C(=O)N2CCOCC2)N=C(c2ccc(OCCCO)cc2)O[C@H]1c1ccccc1CN=[N+]=[N-] | 0.341 (inactive) | 1.15 | 17.5 (active) | 3.97 (inactive) | 2.79 (inactive) | 1.15 (inactive) | 1.02 | -0.647 (inactive) | 0.782 (inactive) | 2.13 | 0.869 | 0.577 | 0.74 | -1.47 | -2.29 | 1.24 | 1.04 (inactive) | -1.18 | 0.233 | -0.768 (inactive)
O=C1NC(=O)C2C1C=CC(C(O)c1cccc(O)c1)N2Nc1ccc(Cl)cc1Cl (stereo not given) | -4.5 (inactive) | 0.139 | 4.82 (inactive) | 1.36 (inactive) | -0.608 (inactive) | 0.901 (inactive) | -1.22 | -0.897 (inactive) | -5.3 (inactive) | -3.11 | -1.09 | -0.648 | -1.13 | -3.03 | -1.52 | -2.54 | -0.299 (inactive) | -0.39 | 0.0224 | -0.728 (inactive)
NCCCC[C@@H]1NC(=O)[C@H]2C[C@@H](C(=O)NCc3ccc(F)cc3)[C@@H](c3cccc(OCCO)c3)N2C1=O | -0.405 (inactive) | 0.254 | -0.591 (inactive) | 0.157 (inactive) | -0.805 (inactive) | 0.274 (inactive) | -0.325 | 1.88 (inactive) | 0.647 (inactive) | 0.582 | 0.172 | -0.716 | 1.13 | -0.893 | -0.259 | -2.23 | 0.13 (inactive) | -0.968 | -0.894 | 0.858 (inactive)
CN(C)CCCNC(=O)[C@@]1(Cc2ccccc2I)c2ccccc2C(=O)N(Cc2ccccc2)[C@H]1c1ccc(CO)cc1 | -0.206 (inactive) | -0.729 | 1.88 (inactive) | 0.614 (inactive) | -1.26 (inactive) | 0.452 (inactive) | -0.5 | -8.23 (active) | -3.08 (inactive) | -1.71 | -2.02 | -0.826 | -3.4 | -3.73 | -3.31 | 0.601 | -0.354 (inactive) | -0.681 | -1.54 | -3.32 (inactive)
CC=CC(O)C1C=CC2C(=O)N(C)C(=O)C2N1NC(=O)OC(C)(C)C (stereo not given) | -1.06 (inactive) | 0.277 | -0.597 (inactive) | 0.43 (inactive) | -0.0501 (inactive) | 0.556 (inactive) | -1.42 | -0.798 (inactive) | -1.37 (inactive) | -1.22 | -0.73 | -0.604 | -0.39 | -0.354 | -0.303 | -1.55 | -0.238 (inactive) | 0.397 | 0.163 | -0.383 (inactive)
COc1ccc([Si](C)(C)[C@H]2[C@H](CCO)O[C@@]3(C(=O)N(Cc4ccccc4)c4ccc(N(C=O)c5ccccc5)cc43)[C@@H]2C)cc1 | 0.352 (inactive) | 0.0927 | 5.68 (inactive) | 2.52 (inactive) | 1.12 (inactive) | 1.28 (inactive) | 0.456 | -0.98 (inactive) | 0.184 (inactive) | 1.23 | -0.108 | 0.288 | -3.3 | -0.622 | -2.82 | 0.553 | -0.00912 (inactive) | -0.914 | -1.27 | -1.25 (inactive)
C=CCOC(=O)[C@H]1[C@@H]2C(=O)O[C@@H](c3ccccc3)[C@@H](c3ccccc3)N2[C@@H](c2ccc(OCCOC(=O)[C@@H]3C[C@@H]4C(=O)N[C@@H](CC(C)C)C(=O)N4[C@@H]3c3ccc(O)cc3)cc2)[C@]12C(=O)Nc1ccc(I)cc12 | 0.833 (inactive) | 0.106 | 2.77 (inactive) | 1.33 (inactive) | 2.31 (inactive) | -1.46 (inactive) | 1.09 | 0.894 (inactive) | 0.499 (inactive) | 1.4 | 0.13 | 0.283 | 1.55 | 0.345 | -0.207 | -1.78 | 1 (inactive) | -0.438 | -0.961 | -0.629 (inactive)
